# In publication PMC5540273 (PLoS ONE, 2017):
# Where “and” joins values, the source holds several entries; their conditions need not be identical. Equal values may be shown once. Read-outs that look alike come from different tables or passages of the source.
# Legend:
# PIM1 = conditions: n = 1
# PIM2 = conditions: concentration: 1 μM, replicates: in singlicate; n = 1
# PIM3 = conditions: n = 1
# PIP5K1A = conditions: concentration: 1 μM, replicates: in singlicate; n = 1
# PIP5K1C = conditions: n = 1
# PIP5K2B = conditions: n = 1
# PIP5K2C = test system: T1, PIP5K2C; conditions: n = 1
# T1 construct: gene PIP4K2C
# PKAC-alpha = test system: T2, PKAC-alpha; conditions: n = 1
# T2 construct: gene PRKACA
# PKAC-beta = test system: T3, PKAC-beta; conditions: n = 1
# T3 construct: gene PRKACB
# PKMYT1 = conditions: n = 1
# PKN1 = conditions: n = 1
# PKN2 = conditions: concentration: 1 μM, replicates: in singlicate; n = 1
# PLK1 = conditions: n = 1
# PLK2 = conditions: concentration: 1 μM, replicates: in singlicate; n = 1
# PLK3 = conditions: concentration: 1 μM, replicates: in singlicate; n = 1
# PLK4 = conditions: n = 1
# PRKCD = conditions: concentration: 1 μM, replicates: in singlicate; n = 1
# PRKCE = conditions: n = 1
# PRKCH = conditions: n = 1
# PRKCI = conditions: n = 1
# [1] = concentration: 1 μM, replicates: in singlicate
# [2] = concentration: 1 μM,replicates: in singlicate, 1 µM
# 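Further: KINOMEscan kinase panel screen.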
compound,measurement,setting,value
COc1ccc(Nc2nccc(-c3cccc(NC(=O)c4cc5cc(F)ccc5[nH]4)c3)n2)cc1 [GSK1229782],%Inh,PIM1; [1],36%
same,%Inh,PIM2,0%
same,%Inh,PIM3; [1],30%
same,%Inh,PIP5K1A,0%
same,%Inh,PIP5K1C; [1],15%
same,%Inh,PIP5K2B; [1],12%
same,%Inh,PIP5K2C; [1],81%
same,%Inh,PKAC-alpha; [1],15%
same,%Inh,PKAC-beta; [1],21%
same,%Inh,PKMYT1; [1],6%
same,%Inh,PKN1; [1],0%
same,%Inh,PKN2,0%
same,%Inh,PLK1; [1],24%
same,%Inh,PLK2,0%
same,%Inh,PLK3,0%
same,%Inh,PLK4; [1],4%
same,%Inh,PRKCD,42%
same,%Inh,PRKCE; [1],43%
same,%Inh,PRKCH; [1],20%
same,%Inh,PRKCI; [1],32%
CSc1nn2c(=O)cc(N3CCOCC3)nc2n1Cc1cccc(C(F)(F)F)c1C [GSK2363608],%Inh,PIM1; [2],0% and 34%
same,%Inh,PIM2,0%
same,%Inh,PIM3; [2],0% and 27%
same,%Inh,PIP5K1A,0%
same,%Inh,PIP5K1C; [2],30% and 0%
same,%Inh,PIP5K2B; [2],1% and 4%
same,%Inh,PIP5K2C; [2],6% and 8%
same,%Inh,PKAC-alpha; [2],50% and 0%
same,%Inh,PKAC-beta; [2],64% and 0%
same,%Inh,PKMYT1; [2],13% and 19%
same,%Inh,PKN1; [2],14% and 0%
same,%Inh,PKN2,0%
same,%Inh,PLK1; [2],25% and 8%
same,%Inh,PLK2,0%
same,%Inh,PLK3,0%
same,%Inh,PLK4; [2],11% and 0%
same,%Inh,PRKCD,0%
same,%Inh,PRKCE; [2],18% and 0%
same,%Inh,PRKCH; [2],20% and 0%
same,%Inh,PRKCI; [2],13% and 18%
CN(C)CCN(C)C(=O)c1cc(-c2ccncc2)c(-c2ccc(Cl)c(O)c2)o1.Cl.Cl [SB-710397],%Inh,PIM1; [1],0%
same,%Inh,PIM2,0%
same,%Inh,PIM3; [1],0%
same,%Inh,PIP5K1A,1%
same,%Inh,PIP5K1C; [1],67%
same,%Inh,PIP5K2B; [1],8%
same,%Inh,PIP5K2C; [1],42%
same,%Inh,PKAC-alpha; [1],9%
same,%Inh,PKAC-beta; [1],0%
same,%Inh,PKMYT1; [1],0%
same,%Inh,PKN1; [1],17%
same,%Inh,PKN2,0%
same,%Inh,PLK1; [1],8%
same,%Inh,PLK2,0%
same,%Inh,PLK3,0%
same,%Inh,PLK4; [1],0%
same,%Inh,PRKCD,0%
same,%Inh,PRKCE; [1],47%
same,%Inh,PRKCH; [1],22%
same,%Inh,PRKCI; [1],33%
CN1C(=O)C(Nc2ccc(Cl)c(C(=O)O)c2)=C(c2ccc(Cl)cc2)C1=O [SB-404290],%Inh,PIM1; [1],0%
same,%Inh,PIM2,0%
same,%Inh,PIM3; [1],0%
same,%Inh,PIP5K1A,11%
same,%Inh,PIP5K1C; [1],0%
same,%Inh,PIP5K2B; [1],0%
same,%Inh,PIP5K2C; [1],0%
same,%Inh,PKAC-alpha; [1],0%
same,%Inh,PKAC-beta; [1],4%
same,%Inh,PKMYT1; [1],0%
same,%Inh,PKN1; [1],91.6%
same,%Inh,PKN2,31%
same,%Inh,PLK1; [1],18%
same,%Inh,PLK2,24%
same,%Inh,PLK3,18%
same,%Inh,PLK4; [1],0%
same,%Inh,PRKCD,0%
same,%Inh,PRKCE; [1],35%
same,%Inh,PRKCH; [1],0%
same,%Inh,PRKCI; [1],0%
C[C@@H]1CCCCN1c1cc(-c2ccc3c(N)n[nH]c3c2)nc(N)n1 [GSK2258759],%Inh,PIM1; [1],0%
same,%Inh,PIM2,0%
same,%Inh,PIM3; [1],7%
same,%Inh,PIP5K1A,0%
same,%Inh,PIP5K1C; [1],44%
same,%Inh,PIP5K2B; [1],4%
same,%Inh,PIP5K2C; [1],0%
same,%Inh,PKAC-alpha; [1],0%
same,%Inh,PKAC-beta; [1],0%
same,%Inh,PKMYT1; [1],2%
same,%Inh,PKN1; [1],6%
same,%Inh,PKN2,0%
same,%Inh,PLK1; [1],0%
same,%Inh,PLK2,0%
same,%Inh,PLK3,0%
same,%Inh,PLK4; [1],42%
same,%Inh,PRKCD,0%
same,%Inh,PRKCE; [1],0%
same,%Inh,PRKCH; [1],0%
same,%Inh,PRKCI; [1],22%
COC(=O)c1c(-c2ccccc2)c2cc(OC)ccc2c(=O)n1Cc1ccccc1,%Inh,PIM1; [1],18%
same,%Inh,PIM2,2%
same,%Inh,PIM3; [1],20%
same,%Inh,PIP5K1A,16%
same,%Inh,PIP5K1C; [1],14%
same,%Inh,PIP5K2B; [1],38%
same,%Inh,PIP5K2C; [1],0%
same,%Inh,PKAC-alpha; [1],21%
same,%Inh,PKAC-beta; [1],0%
same,%Inh,PKMYT1; [1],2%
same,%Inh,PKN1; [1],4%
same,%Inh,PKN2,0%
same,%Inh,PLK1; [1],0%
same,%Inh,PLK2,25%
same,%Inh,PLK3,20%
same,%Inh,PLK4; [1],19%
same,%Inh,PRKCD,19%
same,%Inh,PRKCE; [1],12%
same,%Inh,PRKCH; [1],9%
same,%Inh,PRKCI; [1],0%
COc1ccccc1-c1ccc2c(NC(=O)C3CC3)n[nH]c2n1 [SB-711239],%Inh,PIM1; [1],13%
same,%Inh,PIM2,0%
same,%Inh,PIM3; [1],0%
same,%Inh,PIP5K1A,41%
same,%Inh,PIP5K1C; [1],53%
same,%Inh,PIP5K2B; [1],30%
same,%Inh,PIP5K2C; [1],19%
same,%Inh,PKAC-alpha; [1],6%
same,%Inh,PKAC-beta; [1],2%
same,%Inh,PKMYT1; [1],0%
same,%Inh,PKN1; [1],12%
same,%Inh,PKN2,2%
same,%Inh,PLK1; [1],10%
same,%Inh,PLK2,0%
same,%Inh,PLK3,0%
same,%Inh,PLK4; [1],0%
same,%Inh,PRKCD,0%
same,%Inh,PRKCE; [1],3%
same,%Inh,PRKCH; [1],27%
same,%Inh,PRKCI; [1],0%
Fc1cc(Cl)ccc1Nc1ccnc2cc(-c3ccc(CN4CCCCC4)o3)ccc12 [GW560116],%Inh,PIM1; [1],13%
same,%Inh,PIM2,0%
same,%Inh,PIM3; [1],0%
same,%Inh,PIP5K1A,0%
same,%Inh,PIP5K1C; [1],57%
same,%Inh,PIP5K2B; [1],5%
same,%Inh,PIP5K2C; [1],71%
same,%Inh,PKAC-alpha; [1],100%
same,%Inh,PKAC-beta; [1],0%
same,%Inh,PKMYT1; [1],0%
same,%Inh,PKN1; [1],0%
same,%Inh,PKN2,0%
same,%Inh,PLK1; [1],0%
same,%Inh,PLK2,0%
same,%Inh,PLK3,0%
same,%Inh,PLK4; [1],51%
same,%Inh,PRKCD,0%
same,%Inh,PRKCE; [1],5%
same,%Inh,PRKCH; [1],0%
same,%Inh,PRKCI; [1],0%
O=C(O)COc1ncnc2cc(-c3ccc4[nH]ncc4c3)sc12,%Inh,PIM1; [1],0%
same,%Inh,PIM2,0%
same,%Inh,PIM3; [1],7%
same,%Inh,PIP5K1A,0%
same,%Inh,PIP5K1C; [1],0%
same,%Inh,PIP5K2B; [1],17%
same,%Inh,PIP5K2C; [1],0%
same,%Inh,PKAC-alpha; [1],0%
same,%Inh,PKAC-beta; [1],4%
same,%Inh,PKMYT1; [1],0%
same,%Inh,PKN1; [1],30%
same,%Inh,PKN2,19%
same,%Inh,PLK1; [1],2%
same,%Inh,PLK2,18%
same,%Inh,PLK3,12%
same,%Inh,PLK4; [1],15%
same,%Inh,PRKCD,19%
same,%Inh,PRKCE; [1],10%
same,%Inh,PRKCH; [1],0%
same,%Inh,PRKCI; [1],3%
